Experimental data from PubChem BioAssay (NCATS).
Records with an inconclusive call do not appear. Entries that show only a call come without a potency. A number with no mark means an inactive call. Activity calls are given as the source filed them. Calls follow the shape of the dose curve; as a rule, active = well fitted cell-killing curve with a large enough effect; inconclusive = small, poorly fitted or top-dose-only effect, or effect the other way; inactive = flat fitted curve, though single readings scatter. *1 amine or outer side, *2 acyl side, *3 side chain or, on linkers, in order; H or OH if unused. Where a SMILES comes first, the peptide text is derived from it. [ ]: non-standard residue; d: D form. X4 = CC(C)=CCc1cc(C(O)C(N[*:1])C(=O)[*:2])ccc1O

test system: CASKI; assay: Primary qHTS to identify gynecologic anti-cancer compounds using libraries of approved drugs and bioactive compounds (AID 1345084); conditions: Gynecologic cancer cell panel viability, ATPlite luminescence, 48 h; series mostly up to 57.5 µM; also: nearly all actives have a fitted effect of over 55% in size
Procedure, shortened: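 Luminescence from the ATPlite ATP-monitoring reagent indicates viable cell number; lower signal means cytotoxicity. Cells received compound 16 h after seeding and were exposed for 48 h across five concentrations.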
Potency is read from the fitted curve at half-maximal effect.

Row | Compound | Potency | activity change, negative = cytotoxicity
1 | Cn1nnc(-c2ccc(-c3ccc(N4C[C@H](CO)OC4=O)cc3F)cn2)n1 | inactive | –
2 | CC(=O)OC1CC2C3(C)CCC(OC(=O)CC(=O)O)C(C)(C)C3CCC2(C)C2(C)CCC(C3(C)CCC(=O)O3)C12 (configuration not stated) | inactive | –
3 | COc1cc(O)cc(/C=C/c2ccc(O[C@@H]3O[C@H](CO)[C@@H](O)[C@H](O)[C@H]3O)cc2)c1 | inactive | –
4 | O=S(=O)(c1ccccc1)c1cnc2c(N3CCNCC3)cccc2c1 | inactive | –
5 | CC(C)c1cc(C(=O)N2CC[C@H](NC(=O)C3CC3)C2)n[nH]1 | inactive | –
6 | CC(=O)OC1C(O)CC2(C)C(CCC(C)C23Cc2c(O)cc(CO)c(C=O)c2O3)C1(C)C (configuration not stated) | inactive | –
7 | COC(=O)CC(C)(O)CC(=O)OCc1ccc(O[C@@H]2O[C@H](CO)[C@@H](O)[C@H](O)[C@H]2O)cc1 (some centres not stated) | inactive | –
8 | CC(Cc1cc2c(c(C(N)=O)c1)N(CCCO)CC2)NCCOc1ccccc1OCC(F)(F)F (configuration not stated) | inactive | –
9 | O=C1CCC=CC1(O)C(=O)OCc1ccccc1O[C@@H]1O[C@H](CO)[C@@H](O)[C@H](O)[C@H]1O (some centres not stated) | inactive | –
10 | C=C1C(O)CC2C(C(=O)O)=COC(O[C@@H]3O[C@H](COC(=O)/C=C/c4ccc(O)cc4)[C@@H](O)[C@H](O)[C@H]3O)C12 (some centres not stated) | inactive | –
11 | O=C(OC1C=C(CO)C2C(OC3OC(CO)C(O)C(O)C3O)OC=CC12)c1ccc(O)cc1 (configuration not stated) | inactive | –
12 | COC(=O)CC(O)CC(O)/C=C/c1c(C)ccc2c1C(O)CC(C)C2 (configuration not stated) | inactive | –
13 | COc1cc(O)c2c(c1)C1=C[C@H](O)[C@@H](O)C[C@]1(C)OC2=O | inactive | –
14 | CC(C)c1ccc(CO)cc1O[C@@H]1O[C@H](CO)[C@@H](O)[C@H](O)[C@H]1O | inactive | –
15 | CC(=O)O[C@@H]1[C@H](O)[C@@H](O[C@@H]2O[C@@H](C)[C@H](O[C@@H]3OC[C@@H](O)[C@H](O[C@@H]4OC[C@@H](O)[C@H](O)[C@H]4O)[C@H]3O)[C@@H](O[C@@H]3O[C@H](CO)[C@@H](O)[C@H](O)[C@H]3O)[C@H]2O)[C@H](OC(=O)[C@]23CCC(C)(C)C[C@H]2C2=CCC4[C@@]5(C)CC[C@H](O[C@@H]6O[C@H](C(=O)O)[C@@H](O)[C@H](O[C@@H]7OC[C@@H](O)[C@H](O)[C@H]7O)[C@H]6O[C@@H]6O[C@H](CO)[C@H](O)[C@H](O)[C@H]6O)[C@@](C)(C=O)C5CC[C@@]4(C)[C@]2(C)CC3)O[C@@H]1C (some centres not stated) | – | -13.6% [at 6.55 µM]
16 | C/C=C(\C)C(=O)O[C@@H]1CC2[C@@H](CC=C3C[C@@H](O[C@H]4C[C@H](OC)[C@H](O[C@H]5C[C@H](OC)[C@H](O[C@@H]6O[C@H](C)[C@@H](O[C@H]7C[C@H](OC)[C@H](O[C@@H]8O[C@H](CO)[C@@H](O)[C@H](O)[C@H]8O)[C@@H](C)O7)[C@H](OC)[C@H]6O)[C@@H](C)O5)[C@@H](C)O4)CC[C@@]32C)[C@@]2(O)CC[C@H](C(C)=O)[C@@]12C (some centres not stated) | – | 2.06% [at 6.55 µM]
17 | C=C(CCC1=C(C)[C@H]2[C@H](CC3[C@@H]4CC=C5C[C@@H](O)C[C@@H](O)[C@]5(C)C4[C@H](O)C[C@@]32C)O1)CO[C@@H]1O[C@H](CO)[C@@H](O)[C@H](O)[C@H]1O (some centres not stated) | 3.16 µM (active) | –
18 | C[C@@H]1CC[C@@]2(OC1)O[C@H]1C[C@H]3[C@@H]4CC=C5C[C@@H](O)CC[C@]5(C)[C@H]4CC[C@]3(C)[C@H]1[C@@H]2C | inactive | –
19 | COC1=CC(=O)CC(C)C12Oc1cc(OC)cc(O)c1C2=O (configuration not stated) | inactive | –

Row | Compound | Potency | activity change, negative = cytotoxicity
20 | CC(C)(C)NS(=O)(=O)c1cncc(-c2cc(F)c3nc(N)nn3c2)c1 | inactive | –
21 | CC(C)=CCc1cc(C(O)C2NC(=O)CNC(=O)C(Cc3c[nH]c4ccccc34)NC(=O)C3CCCN3C(=O)CNC(=O)C(C(C)C)NC(=O)CNC2=O)ccc1O (configuration not stated) (cyclo(G[X4]GVGPW); configuration not given here) | – | -0.505% [at 11.6 µM]
22 | Cc1cc(N2CCN([C@@H]3CN[C@H](C(=O)N4CCSC4)C3)CC2)n(-c2ccccc2)n1 | inactive | –
23 | CC(=O)N1CCN(Cc2ccc([C@H](C)Nc3nccc(N4C(=O)OC[C@@H]4C(C)C)n3)cc2)CC1 | inactive | –
24 | C/C(=C\CCC(C)CCO)C(=O)OC1(C)CCC2C(C(=O)O)=COC(OC3OC(CO)C(O)C(O)C3O)C21 (configuration not stated) | inactive | –
25 | Cc1cc(C(N)=O)ccc1-n1c(CCC(=O)O)ccc1-c1ccc(-n2ccnc2)cc1 | inactive | –
26 | NC(=O)c1csc(C2OC(CO)C(O)C2O)n1 (configuration not stated) | inactive | –
27 | COc1c2c(c(CO)c3c1C(=O)OC3)OC1(C)CCC3(O)C(C)(C)OC(=O)CCC3(C)C1C2 (configuration not stated) | inactive | –
28 | CC1=C(C)C(=O)OC(C(C)C2CCC3C4CC=C5CC(OC6OC(COC7OC(CO)C(O)C(O)C7O)C(O)C(O)C6O)CC(O)C5(C)C4CCC23C)C1 (configuration not stated) | inactive | –
29 | O=C(NCc1cccc(O)c1)c1cc2cc(F)ccc2[nH]1 | inactive | –
30 | CCOc1cc(CC(=O)NC(CC(C)C)c2ccccc2N2CCCCC2)ccc1C(=O)O (configuration not stated) | inactive | –
31 | CC1(C)CC2C(C1)C(C)(O)C13CC1(COC3=O)C2O (configuration not stated) | inactive | –
32 | NC1(C(=O)NC(CCO)c2ccc(Cl)cc2)CCN(c2ncnc3[nH]ccc23)CC1 (configuration not stated) | inactive | –
33 | COC(=O)c1ccnc(-c2cc(C(=O)NCCc3ccccc3)ccn2)c1 | inactive | –
34 | COC(=O)c1cc(OC)cc(OC)c1C(=O)c1c(OC)cc2c(c1O)C1CCCC(C)(O2)O1 (configuration not stated) | inactive | –
35 | O=C(O)CC1CCC(c2ccc(-c3ccc4nc(C(=O)NCc5ccc(OC(F)(F)F)cc5)cn4c3)cc2)CC1 (configuration not stated) | inactive | –
36 | COc1cc2occc2c(O[C@@H]2O[C@H](CO)[C@@H](O)[C@H](O)[C@H]2O)c1CCC(=O)O | inactive | –
37 | O=C(Nc1nc2ccccc2n1CCc1ccccc1)c1ccccc1 | inactive | –
